Data taken from PubChem BioAssay AID2384 (Southern Research Specialized Biocontainment Screening …, 2010).
The campaign covered roughly 2,300 compounds. About 1,100 (48%) were called active. The set was probably picked from earlier hits. The list shows a part of the results. Measured potencies and affinities stand elsewhere. Unmarked numbers belong to inactive results. No rule for the calls is given here.

Assay: inhibitors in S. typhi counter-screen strain, dose response, counter-screen for PhoP regulon inhibitor project, fluorescence, 4 h (AID 2384)
Details: S. typhi GFP reporter counter-screen; series mostly up to 150 µM; inhibition: at the top concentration

SMILES | inhibition [%]
Cc1ccc(C(=O)NCC(=O)NCCc2ccc(S(N)(=O)=O)cc2)s1 | -6.17
N#Cc1nc(COc2ccc(Br)cc2)oc1NCCCn1ccnc1 | 39.4
O=C1CCCN1c1ccc(CNS(=O)(=O)c2ccc(F)cc2)cc1 | 17.6
COc1ccccc1C(=O)Nc1nnc(-c2ccc(Cl)cc2)o1 | 33.4
COc1cccc(-c2nc(CS(=O)CC(=O)NCCCOC(C)C)c(C)o2)c1 (stereo unspecified) | -12
COc1ccc(S(=O)(=O)NCCSCc2ccco2)cc1Cl | 15.2
O=C(N/N=C\c1c[nH]c2ccccc12)c1ccc(O)cc1 | 37
Cn1c(N/N=C/c2c[nH]c3ccccc23)nc2ccccc21 | 15.1
COc1cc(C(=O)N/N=C/c2coc3ccccc3c2=O)cc(OC)c1OC | 37.1
O=C1CC(=O)CC(c2ccco2)C1 | -5.92
FC(F)Oc1ccc(NC(=S)NCc2nc3ccccc3[nH]2)cc1 | 6.2
Cc1nn(-c2ccccc2)c(C)c1/C=N/n1c(-c2ccc(C(C)(C)C)cc2)n[nH]c1=S | -19.4
O=C1CCCN1CCC1CCN(C2CC(=O)N(c3ccc(Cl)cc3)C2=O)CC1 (stereo unspecified) | 21.5
COc1ccc(-c2cc(=NCC(=O)O)c3ccccc3o2)cc1 | 10.1
COc1ccc(C(=O)Oc2ccc(/C=N/O)cc2)cc1 | 18.4
CCCC1=C(C(=O)OCC)C(c2ccc(O)cc2)n2ncnc2N1 (stereo unspecified) | 4.74
Cc1cc2ccccc2c(=O)n1CC(=O)NCCC1=CCCCC1 | 14.6
Cc1ccccc1C(=O)c1cccn1CC(=O)NCCC1=CCCCC1 | 10.5
Cc1nc(C)c(-c2ccc(SCc3ccccc3F)nn2)s1 | -11.1
O=C(O)c1cn(-c2ccc(F)cc2)c2cc(Cl)c(F)cc2c1=O | 22.6
COC(=O)C(O)(c1c(C)[nH]n(-c2ccccc2)c1=O)C(F)(F)F (stereo unspecified) | 29.5
CN(C)C(=O)COC(=O)/C=C/c1ccccc1[N+](=O)[O-] | 0.25
O=c1cc(-c2ccccc2)nc(N2CCN(Cc3ccccc3)CC2)[nH]1 | 10
COc1ccccc1Oc1coc2c(CN3CCN(C)CC3)c(O)ccc2c1=O | -13.2

SMILES | inhibition [%]
CCCC(c1nnnn1Cc1ccc(OC)cc1)N1CCN(c2ccccc2OC)CC1 (stereo unspecified) | -22.1
Cc1nc2scc(C)n2c(=O)c1S(=O)(=O)N1CCN(c2cccc(C(F)(F)F)c2)CC1 | -29.1
CCCCCN1C(=O)/C(=C/c2c(N3CCc4ccccc4C3)nc3ccccn3c2=O)SC1=S | -24.1
Cc1ccc(-n2ncc3c(=O)[nH]cnc32)c(C)c1 | 8.53
CCCCN(CCCC)CCNC(=O)CSCc1ccc(C)cc1 | 10.3
COc1ccc(N2C(=O)CC(N3CC=C(c4ccccc4)CC3)C2=O)cc1 (stereo unspecified) | -11.4
Brc1ccc2c(c1)CN1CCCC1=N2 | 15
CC(C)[C@@H](C(=O)NC1CCCC1)N1C(=O)N2CCc3c([nH]c4ccccc34)[C@@]2(C)C1=O | -11.3
O=C(N/N=C/c1ccc(F)c(F)c1)c1cc2c(s1)-c1ccccc1CC2 | 15
COc1cccc(CNC23CC4CC(CC(C4)C2)C3)c1OCc1ccccc1 | -6.35
COc1cc(CNc2ccc(N3CCN(C(C)=O)CC3)cc2)ccc1OCc1ccccc1 | 15.1
COc1ccc(Cl)cc1NC(=O)c1cc(-c2ccccc2)on1 | -21.2
O=c1c2ccccc2nc(-c2ccoc2)n1CCc1ccccc1 | 13.3
CCc1nc(SCC(=O)NCCc2ccccc2)c2c(=O)n(C)c(=O)n(C)c2n1 | 16.1
Cn1c(=O)c2c(nc(Br)n2CCSc2nc3ccccc3o2)n(C)c1=O | -4.7
CC1(C)CC(CCNC(=O)c2ccc(-n3cnnn3)cc2)CC(C)(C)N1 | -4.51
COc1ccc(C(=O)Nc2cc3c(cc2OC)CCCC3)cc1Br | -5.19
Nn1cnnc1SCC(=O)Nc1ccc(C2CCCCC2)cc1 | 27.5
c1ccc(-c2nc(NC3CC3)nc(-n3ccnc3)n2)cc1 | -18.3
O=C(Nc1ccc2c(c1)nc1n2CCN(Cc2ccccc2)C1)c1cccs1 | 23.8
Cc1ccccc1Oc1ccc(Oc2ccccc2C)nn1 | -7.56
CC1CCN(C(=O)C2CCCN(S(C)(=O)=O)C2)CC1 (stereo unspecified) | -2.71
C[N+]1(C)C2CCC1CC(OC(=O)c1ccccc1)C2 (stereo unspecified) | 1.68
CN(C)C=NC(=O)c1cc(C(=O)c2ccc(Cl)cc2Cl)c[nH]1 | 29.9

SMILES | inhibition [%]
CCN(CC)C(=O)C1CCN(Cc2ccc(Br)cc2)CC1 | 11.4
COc1ccc(N2C3=C(CC4=C2CC(C)(C)CC4=O)C(=O)CC(C)(C)C3)cc1 | 14.8
COc1ccc(Cl)cc1NC(=O)CN(C)CC(=O)Nc1ccccc1C(F)(F)F | 9.99
CC1Cc2ccccc2N1C(=O)CN1C(=O)C(=O)N(Cc2ccccc2)C1=O (stereo unspecified) | -9.75
Cc1c(/C=N/NC(=O)c2ccc3c(c2)OCO3)cnn1C | 12.9
Cc1c(/C=N/NC(=O)c2sc3ccccc3c2Cl)cnn1C | 10.8
N#CC1=C2N=C(N)c3ccccc3N2C2=C(C(=O)CCC2)C1c1cccc(Cl)c1 (stereo unspecified) | -19.9
CC(C(=O)c1ccc2ccccc2c1)N1CCCCC1 (stereo unspecified) | 36.4
c1ccc2oc(-c3ccc(Nc4nc(N5CCCCC5)nc(N5CCOCC5)n4)cc3)nc2c1 | 8.13
CCOc1ccccc1NC1=NC2CS(=O)(=O)CC2S1 (stereo unspecified) | -10.3
CC(C)c1cc(C(=O)Nc2ccc3c(c2)OCO3)no1 | 9.74
CCOC(=O)c1sc(N)c(C(=O)OC)c1C | -13.7
S=C1SCN(Cc2cccnc2)CN1Cc1cccnc1 | 25
CC(OC(=O)Cc1coc2cc3c(cc12)CCC3)C(=O)NCc1ccc2c(c1)OCO2 (stereo unspecified) | 5.64
Cc1ccc(NC(=O)CN(C)C(=O)Cn2ccsc2=N)cc1 | 27.2
O=C(NC(C(=O)c1ccccc1)n1c(=O)cc[nH]c1=S)c1ccccc1 (stereo unspecified) | 16.6
CCSc1nc(C)cc(C)c1S(=O)(=O)c1ccccc1C | 1.56
CCN(CC)CCSc1nnc2c3ccccc3n(Cc3ccccc3)c2n1 | 16.3
O=C1SC(c2ccccc2)=C/C1=C\N1CCCCC1 | 31.5
Cc1cc(C)n(-c2nc3ccccc3nc2N2CCN(C(=O)c3ccc(F)cc3)CC2)n1 | 10.4
O=C(CCNS(=O)(=O)c1cccc2nonc12)N1CCN(c2cccc(Cl)c2)CC1 | -12.9
Cc1c(C=O)c2ccccn2c1C(=O)c1ccccc1 | 0.47
CCCCC(=O)Nc1ccc2c(c1)C(=O)NC2=O | -15.3
